Laboratory results taken from PubChem BioAssay (NCATS).
Records with an inconclusive call do not appear. Active and inactive are the calls of the source. Calls follow the shape of the dose curve; as a rule, active = well fitted inhibition curve with a large enough effect; inconclusive = small, poorly fitted or top-dose-only effect; inactive = flat fitted curve, though single readings scatter.

What was measured:
Assay in all cases: qHTS profiling for inhibitors of Plasmodium falciparum proliferation (AID 504749); also: nearly all actives have a fitted effect of over 60% in size
Conditions in all cases: P. falciparum in erythrocytes, SYBR Green DNA, 72 h; series mostly up to 28.7 µM
[1] = system: CP260
How it was run: (§1)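 Three-day growth assay of blood-stage parasites in erythrocytes (0.3% parasitemia, 2.5% hematocrit) at 37 C, 5% CO2, quantified by SYBR Green DNA staining after overnight detergent lysis.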

[2] = system: CP262
How it was run: as §1

[3] = system: CP265
How it was run: as §1

[4] = system: CP266
How it was run: as §1

[5] = system: CP268
How it was run: as §1

[6] = system: CP269
How it was run: as §1

[7] = system: CP286
How it was run: as §1

[8] = system: CP291
How it was run: as §1

[9] = system: CP297
How it was run: as §1

[10] = system: CP305
How it was run: as §1

[11] = system: CP315
How it was run: as §1

[12] = system: CP325
How it was run: as §1

[13] = system: CP329
How it was run: as §1

[14] = system: CP335
How it was run: as §1

[15] = system: DFO2036
How it was run: as §1

[16] = system: DIV14
How it was run: as §1

[17] = system: DIV17
How it was run: as §1

[18] = system: DIV30
How it was run: as §1

[19] = system: Dd2
How it was run: as §1

[20] = system: ECU
How it was run: as §1

[21] = system: FAB9
How it was run: as §1

[22] = system: GB4
How it was run: as §1

[23] = system: HB3
How it was run: as §1

[24] = system: ICS
How it was run: as §1

[25] = system: JCK
How it was run: as §1

[26] = system: N140
How it was run: as §1

[27] = system: P93_24
How it was run: as §1

[28] = system: P94_40
How it was run: as §1

[29] = system: PAD
How it was run: as §1

[30] = system: PC15
How it was run: as §1

[31] = system: PC26
How it was run: as §1

[32] = system: PC49
How it was run: as §1

[33] = system: SC27B
How it was run: as §1

[34] = system: TAB109
How it was run: as §1

[35] = system: TAB113
How it was run: as §1

[36] = system: TAB165
How it was run: as §1

[37] = system: W2
How it was run: as §1

Measured: Potency

O=C(O)[C@H]1C[C@@H](CP(=O)(O)O)CCN1
inactive: [1] | [2] | [3] | [4] | [5] | [6] | [7] | [8] | [9] | [10] | [11] | [12] | [13] | [14] | [15] | [16] | [17] | [18] | [19] | [20] | [21] | [22] | [23] | [24] | [25] | [26] | [27] | [28] | [29] | [30] | [31] | [32] | [33] | [34] | [35] | [36] | [37]
